Test results taken from PubChem BioAssay AID687016 (The Scripps Research Institute Molecular Screening Center, 2013).
Values joined by “and” are separate entries in the source; they are usually repeats but may differ in a detail not shown here. Identical values can stand only once. Among all 370,000 compounds or so, about 2,800 (0.76%) were called active. Cut-off read from the data, not from the text of the source: active = inhibition above about 21%; inactive = the rest. The full list was thinned out, with actives kept by preference. Where a structure was tested more than once in an assay, its records may differ in their call.

biological target: E3 ubiquitin-protein ligase UHRF1 (Homo sapiens) (UniProt Q96T88); assay: blockers of UHRF1 binding to methyl-oligo – biochemical, TR-FRET, human UHRF1, single concentration, counter-screen for MBD2 inhibitor project, primary screen (AID 687016); conditions: UHRF1 binding to methylated oligo, at 4.4 µM, stronger effect = higher value;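 note: UHRF1 SRA domain binding a hemimethylated CpG hairpin DNA probe; 0% = median of test compound wells and 100% = reference inhibitor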
Sequence (Q96T88 whole entry, looked up, the tested form may be a part): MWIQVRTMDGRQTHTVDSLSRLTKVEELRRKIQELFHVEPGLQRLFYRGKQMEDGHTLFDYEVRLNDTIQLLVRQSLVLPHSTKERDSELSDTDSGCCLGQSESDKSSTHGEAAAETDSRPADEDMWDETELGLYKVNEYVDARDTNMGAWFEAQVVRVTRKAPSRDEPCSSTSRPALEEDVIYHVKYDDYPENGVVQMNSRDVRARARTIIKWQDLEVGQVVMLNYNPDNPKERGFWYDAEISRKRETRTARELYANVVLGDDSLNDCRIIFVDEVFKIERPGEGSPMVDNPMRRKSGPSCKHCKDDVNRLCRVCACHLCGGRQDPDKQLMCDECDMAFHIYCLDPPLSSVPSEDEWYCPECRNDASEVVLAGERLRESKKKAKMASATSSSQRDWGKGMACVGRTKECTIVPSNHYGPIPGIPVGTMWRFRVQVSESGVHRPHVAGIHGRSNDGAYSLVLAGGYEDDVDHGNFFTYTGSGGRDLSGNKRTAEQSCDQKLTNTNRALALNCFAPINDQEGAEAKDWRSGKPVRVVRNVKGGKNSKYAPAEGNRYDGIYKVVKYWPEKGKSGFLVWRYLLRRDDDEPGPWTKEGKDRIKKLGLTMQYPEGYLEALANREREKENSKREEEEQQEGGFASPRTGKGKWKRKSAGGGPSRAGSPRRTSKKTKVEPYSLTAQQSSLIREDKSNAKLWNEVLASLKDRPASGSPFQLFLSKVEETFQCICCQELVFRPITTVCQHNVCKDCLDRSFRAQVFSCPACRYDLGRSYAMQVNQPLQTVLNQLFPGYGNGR

| Compound | inhibition |
| --- | --- |
| COc1ccc(N2C(=O)C(CC(=O)Nc3ccc(F)cc3)N(CCc3cccs3)C2=O)cc1 (configuration not stated) | 1.34% (inactive) |
| CCCNC(=O)Nc1ccc2c(c1)C(=O)N(C)[C@H]1CC[C@H](CC(=O)NCC3CCCCC3)O[C@@H]1CO2 | 10.6% (inactive) |
| O=C(CNS(=O)(=O)c1ccccc1F)N1CCN(c2ccccn2)CC1 | -1.25% (inactive) |
| O=S1(=O)c2ccc(N3CCN(Cc4ccccc4F)CC3)cc2Oc2ccccc2CN1Cc1cn(Cc2ccc(Cl)cc2)nn1 | 3.23% (inactive) |
| CCOc1ccc(N(CC(=O)NCCc2ccc(F)cc2)S(=O)(=O)c2ccccc2)cc1 | 16.8% (inactive) |
| CCOc1ccc(-n2c(SCC(=O)Nc3cc(C)c(NC(=O)c4ccccc4)cc3OC)nnc2-c2cccs2)cc1 | -0.28% (inactive) |
| COC(=O)C[C@@H]1CC[C@@H]2[C@@H](COc3ccc(NC(=O)Nc4ccc(F)c(F)c4)cc3C(=O)N2C)O1 | 0.81% (inactive) |
| O=S(=O)(Cc1ccccc1)c1nc2ccccc2n1Cc1ccccn1 | 0.93% (inactive) |
| C=CCN1[C@@H](Cc2ccccc2)COc2cccc(N3CCSCC3)c2S1(=O)=O | -0.98% (inactive) |
| Cc1c[nH]c2cccc(-c3ccc(Cl)cc3)c12 | -1.82% (inactive) |
| O=C(Cn1c[n+](CC(=O)c2ccc([N+](=O)[O-])cc2)cn1)c1ccc([N+](=O)[O-])cc1 | 50.5% (active) and -2.04% (inactive) |
| O=C(NC1CCC1)c1ccc(C#CC2CC2)cn1 | 1.8% (inactive) |
| O=C(N/N=C/c1ccco1)c1ccc(C(=O)N/N=C/c2ccco2)o1 | 38.3% (active) |
| COc1ccc(C2CC=C(C(=O)O)C(c3ccccc3F)N2S(=O)(=O)c2ccc(C)cc2)cc1OC (configuration not stated) | -0.43% (inactive) |
| O=C1CC(c2ccc3c(c2)OCO3)N=C2N(CC3CC3)C/C(=C/c3ccccc3)N12 (configuration not stated) | -0.7% (inactive) |
| Nc1[nH]c(/C=C2/CCCCC2n2[nH]c(=O)n(-c3ccccc3)c2=O)c(Cc2ccccc2)[n+]1Cc1ccccc1 (configuration not stated) | 15.8% (inactive) |
| COc1cccc(NC(=O)c2cc(S(=O)(=O)N3CCc4ccccc43)cn2C)c1 | -1% (inactive) |
| CC(C)(C)c1ccc(CSc2nnc(-c3cccs3)o2)cc1 | -2.34% (inactive) |
| Cc1ccc(S(=O)(=O)N(CC(=O)NN=C2CCN(C)CC2)c2ccc(F)cc2)cc1 | -0.56% (inactive) |
| O=C(O)CCCn1cc(NC(=O)COc2cccc(Cl)c2)cn1 | 5.22% (inactive) |
| COc1ccc(Cn2cc(CN3[C@@H](CC(C)C)COc4cc(Br)ccc4S3(=O)=O)nn2)cc1 | -1.35% (inactive) |
| O=C(O)c1cc(S(=O)(=O)NC2CCCc3ccccc32)ccc1O (configuration not stated) | 26.4% (active) |
| CCOc1cc2[nH]c(=S)n(CCCN3CCCC3=O)c(=O)c2cc1OCC | -0.84% (inactive) |
| N#Cc1ccccc1OC[C@@H](O)CN1CCC(C(O)(c2ccccc2)c2ccccc2)CC1 | -2.62% (inactive) |
| Cc1noc(C)c1S(=O)(=O)N1CCCC(C(=O)Nc2nccs2)C1 (configuration not stated) | -1.61% (inactive) |
| COc1ccnc(C(=O)N2CCC(Oc3cccnc3)CC2)c1 | -0.76% (inactive) |

| Compound | inhibition |
| --- | --- |
| Nn1c(SCC(=O)Nc2ccc(S(N)(=O)=O)cc2)nnc1-c1n[nH]c2c1CCC2 | 0.51% (inactive) |
| FC(F)(F)c1cccc(NC(=S)OC2CCC23CCC(c2ccccc2)CC3)c1 (configuration not stated) | -1.02% (inactive) |
| COC1=C[C@H](C(=O)NCCNC(C)=O)[C@H](C)[C@@H](c2ccccc2)CC1=O | -3.81% (inactive) |
| O=C(Cn1ncc2c3ccccc3n(Cc3ccccc3)c2c1=O)NCCCN1CCOCC1 | 0.46% (inactive) |
| CCC(C)C(=O)Nc1cc([N+](=O)[O-])ccc1Cl (configuration not stated) | -0.24% (inactive) |
| Cc1ccc(-n2c(SCC(=O)Nc3ccc(S(=O)(=O)Nc4nccs4)cc3)nnc2-c2ccncc2)cc1 | -0.73% (inactive) |
| C[C@@H]1CN([C@@H](C)CO)S(=O)(=O)c2ccc(C#Cc3cccc(F)c3)cc2O[C@H]1CN(C)S(=O)(=O)c1cn(C)cn1 | 21.5% (active) |
| COc1ccc(C(=O)N2CCC(C(=O)Nc3cccc(C)c3)CC2)cc1OC | -2.09% (inactive) |
| O=C(COC(=O)c1cc([N+](=O)[O-])ccc1NCc1ccccc1)NC1CCCCC1 | -2.56% (inactive) |
| O=C(c1ccc(C(F)(F)F)cc1)N1CCC(=O)N([C@H](COCc2ccccc2)Cc2ccccc2)CC1 | -0.62% (inactive) |
| CCCn1c(C(Cc2ccccc2)NC(=O)COC)nc2ccccc21 (configuration not stated) | -1.58% (inactive) |
| Cc1ccccc1NC(=O)COC(=O)c1ccc(Sc2ncn[nH]2)c([N+](=O)[O-])c1 | -0.88% (inactive) |
| COc1ccccc1C1=CC(=O)C[C@H](c2ccc(F)cc2)C1 | 1.8% (inactive) |
| COC(=O)[C@]12C[C@H](CC(=O)N3CCN(C(=O)C4CC4)CC3)C(=O)N(CCC3=CCCCC3)C1=C[C@H](C(C)C)O[C@@H]2C1CC1 | -0.03% (inactive) |
| COc1ccc(CCNC(=O)CCn2c(=O)c3ccccc3n(CC(=O)NCC3CCCO3)c2=O)cc1OC (configuration not stated) | 2.05% (inactive) |
| Fc1ccc(Br)cc1/C=N/n1cnnc1 | -0.98% (inactive) |
| COc1cccc2c1C(=O)c1c(O)c3c(c(O)c1C2=O)CC(O)(C(C)=NNC(=O)c1ccc(Cl)c(Cl)c1)CC3OC1CC(N)C(O)C(C)O1 (configuration not stated) | 96% (active) |
| C#CCN([C@H](C(=O)OC)C(C)CC)S(=O)(=O)c1ccccc1Br (some centres not stated) | -1.76% (inactive) |
| Nc1ccc2nc3c(=O)[nH]c(=S)[nH]c3nc2c1 | 29.6% (active) |
| COC(=O)C12C=C3CC(c4ccccc4)=C3C(=O)N1Cc1[nH]c3ccccc3c1C2 (configuration not stated) | -0.85% (inactive) |
| COC(CNC(=O)[C@H](Cc1ccccc1)NC1(C(=O)NC2CCCCC2)CCCCC1)OC | -1.65% (inactive) |
| CCOc1ccc(C(C)=O)cc1COC(=O)CN1C(=O)NC2(CCCC2)C1=O | 2.29% (inactive) |
| CC(=O)Oc1ccc2c(=O)oc(-c3ccc([N+](=O)[O-])cc3)nc2c1 | 20.8% (active) |
| COC(=O)Cc1ccc(OCC(=O)NC2CCCC2)cc1 | 0.36% (inactive) |
| Cc1c(NC(=O)c2cccnc2)c(=O)n(-c2ccccc2)n1C | 23.3% (active) |
| O=C1C=C(c2cccc(Cl)c2O)C[C@@H](c2ccc(F)cc2)C1 | 21% (active) |
